RE007 growth inh: qHTS Assay for Inhibitors of the HIV-1 protein Vpr; 360,000 tested, 0.21% active; Potency, µM (series often up to 92.2 µM), hits mostly inhibitors; S. pombe RE007 Vpr strain, BacTiter-Glo ATP luminescence, 24 h; AID 651644, 2012; active means well fitted falling curve with a large enough effect; inconclusive means small, poorly fitted or top-dose-only effect; inactive means no such curve, though single readings can be large or run the other way; further: nearly all actives have a fitted effect of over 50% in size
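Fission yeast strain RE007, carrying one chromosomally integrated HIV-1 vpr copy, was seeded at OD 0.01 in PMG+AL medium with 23 nL pinned compound. After 24 h at 30 °C and 99% humidity, viability was read by BacTiter-Glo luminescence.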
Tb PYK inh: qHTS of Trypanosoma Brucei Inhibitors; TbPYK enzyme, Kinase-Glo Plus ATP luminescence, 45 min; Potency, µM (highest dose often 76.8 µM), actives largely listed as inhibitors; 410,000 tested, 0.12% active; AID 624173, 2012; further: nearly all actives have a fitted effect of over 50% in size
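Luminescent Kinase-Glo Plus end-point after 45 min room-temperature reaction of T. brucei pyruvate kinase started with 130 uM ADP (final). Buffer TEA 50 mM pH 7.2 with KCl, MgCl2, BSA, Tween-20; titration-based qHTS with fitted concentration-effect curves.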
FBPA Giardia inh: qHTS Assay for Inhibitors of Fructose-1,6-bisphosphate Aldolase from Giardia Lamblia; A8B2U2; purified Giardia FBPA; Potency, µM (highest dose often 59.6 µM), actives largely listed as inhibitors; 290,000 tested, 0.71% active; AID 2451, 2010; further: nearly all actives have a fitted effect of over 55% in size
Target sequence (A8B2U2 whole entry, looked up): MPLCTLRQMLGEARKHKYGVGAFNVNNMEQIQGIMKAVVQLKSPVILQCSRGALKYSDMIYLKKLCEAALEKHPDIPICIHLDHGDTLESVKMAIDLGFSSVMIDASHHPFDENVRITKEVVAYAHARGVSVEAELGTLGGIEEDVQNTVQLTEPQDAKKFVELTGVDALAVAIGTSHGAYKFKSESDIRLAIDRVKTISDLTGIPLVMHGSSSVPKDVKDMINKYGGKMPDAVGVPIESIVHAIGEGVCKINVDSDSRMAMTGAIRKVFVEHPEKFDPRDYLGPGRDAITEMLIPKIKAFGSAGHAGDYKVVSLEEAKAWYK
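40 nM FBPA preincubated 10 min at RT with compound (up to 57.5 uM final), then substrate plus GAPDH/TPI/NAD/arsenate coupling and diaphorase/resazurin added. Fluorescence read after 20 min at RT, 525/598 nm.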
LmPK inh: qHTS Assay for Inhibitors of Leishmania Mexicana Pyruvate Kinase (LmPK). AID 1721, 2009. 290,000 tested, 0.37% active. Potency, µM (top dose mostly 57.5 µM), usual class: inhibitors. purified LmPK, Kinase-Glo ATP luminescence, 1 h. Q27686
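Pyruvate kinase activity monitored as ATP production (luciferase luminescence). Conditions: 0.1 nM enzyme, 0.5 mM PEP, 0.1 mM ADP, 1 h, RT; normalized against uninhibited and no-enzyme wells.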
Shiga toxin inh: A qHTS for Small Molecule Inhibitors of Shiga Toxin | AID 2315, 2010 | Vero cells, Shiga toxin protein synthesis inhibition reporter | inhibition, % at 38.7 µM | 290,000 tested, 9.2% active; in the data active means inhibition mostly above about 28%, no sharp cut-off; inactive means mostly below about 43%
Cycloheximide cs: Cycloheximide Counterscreen for Small Molecule Inhibitors of Shiga Toxin; cell reporter, cycloheximide protein synthesis inhibition counterscreen; max response, %; 300,000 tested, 12% active; in the data active means max response mostly above about 13%, no sharp cut-off; inactive means mostly below about 14%; further: read at 38.3 µM for the half of the compounds with a filed dose
Hits are given with their value; 0 = inactive; ? = inconclusive; - = no result given; + = active, no number; [ ] = dose if it differs, or a comment. This excerpt belongs to a sample that is enriched for hits. Unless noted, the call rests on the fitted dose curve; in most records, active means well fitted curve in the direction sought with a large enough effect; inconclusive means small, poorly fitted or top-dose-only effect, or another doubt; inactive means no such curve, though single readings can be large; an effect the other way counts as inactive or inconclusive.

SMILES	RE007 growth inh	Tb PYK inh	FBPA Giardia inh	LmPK inh	Shiga toxin inh	Cycloheximide cs
COC(=O)N/N=C/c1cc(N=Nc2ccccc2)ccc1O	0	0	0	0	0	25
Clc1cccc(N/N=C/c2ccc(N3CCOCC3)cc2)c1	0	0	0	0	0	38
Cc1ccc(C)c(OCc2cc(C(=O)N3CCc4sccc4C3)no2)c1	0	0	-	0	0	0
C=CCNc1ncnc2c1ncn2[C@H]1CN(C2CCCC2)C[C@@H](CO)O1	0	0	-	-	-	-
O=C(COC(=O)c1ccccc1O)Nc1ccc(OC(F)F)cc1	0	0	0	0	55.9	21.9
CCOC(=O)Cc1csc(N/N=C/c2cccc([N+](=O)[O-])c2)n1	0	0	0	0	0	0
N#Cc1ccccc1NC(=O)c1ccc2c(c1)OCCO2	0	0	0	0	99	31
Cn1nnnc1SCC(=O)c1ccc2c(c1)OCCO2	0	0	0	0	97	38
COc1ccc2cc1Oc1cc3c(cc1OC)CC[N+](C)(C)C3Cc1ccc(cc1)Oc1c(OC)c(OC)cc3c1C(C2)[N+](C)(C)CC3 (centres undefined)	-	0	-	-	-	-
CC(=NNC(=O)c1cc(C)nc2ccccc12)c1ccc(N2CCOCC2)cc1	0	0	-	-	-	-
CC(NC(=O)c1ccc(OC2CCN(S(=O)(=O)N(C)C)CC2)cc1)C1CC1 (centres undefined)	0	0	0	0	0	20.0
C=CC[n+]1ccc(/C=C2\C=Cc3cc(C)ccc3N2CC)c2ccccc21	32µM	0	?	?	0	0
Cc1nc(SCC(=O)Nc2nc3ccccc3s2)n[nH]1	0	0	-	0	69	54
Fc1cccc(CN2CCN(C(=S)NCCc3ccccc3)CC2)c1	0	0	0	0	0	0
NC(=O)c1ccc[n+]([C@@H]2OC(COP(=O)([O-])OP(=O)(O)OCC3OC(n4cnc5c(N)ncnc54)C(O)C3O)C(O)C2O)c1 (some centres undefined)	-	-	0	-	-	-
COCCCNC(=O)c1sc2ncnc(N3CCc4ccccc4C3)c2c1C	0	0	0	0	0	11.6
Cc1c(C(=O)N(C)C(C)c2ccccn2)oc2c(F)cccc12 (centres undefined)	?	0	-	0	75	51
CCc1ccc(-n2c(=O)c3sc4ccccc4c3n(Cc3cccc(F)c3)c2=O)cc1	-	0	-	-	-	-
COCC1CCN(C(=O)c2ccc3nc(Cc4cccc(Cl)c4)oc3c2)CC1	0	0	-	-	-	-
O=C1C=C(c2ccc3[nH]ccc3c2)C[C@@H](c2ccc(Cl)cc2)C1	0	0	-	-	-	-
Cc1ccc(CN(C)C(=O)C2CCC(=O)N(CCc3ccccc3)C2)o1 (centres undefined)	0	?	0	0	31	20
CC(=O)c1sc(NC(=O)c2ccccc2C)nc1C	0	0	0	0	0	47.1
O=C(CSc1nnc(NC(=O)c2ccccc2Cl)s1)NC1CC1	0	0	0	0	61	39
CN(CC(=O)Nc1ccccc1Br)C(=O)CCc1ccccc1	0	0	0	0	0	0
c1cncc(-c2nc(-c3ccc4c(c3)OCO4)cs2)c1	0	0	0	0	85	28
SMILES	RE007 growth inh	Tb PYK inh	FBPA Giardia inh	LmPK inh	Shiga toxin inh	Cycloheximide cs
CC(C)(C)c1ccc(C(=O)NN=C2CCCC2)cc1	0	0	0	0	0	0
S=c1nc(Cc2ccccc2)[nH]c2ccccc12	0	0	0	0	0	0
CCc1cnc2c(c1SCc1c(F)cccc1Cl)c(=O)n(C)c(=O)n2C	-	0	-	-	-	-
Cc1cccc(Nc2ncnc3ccccc23)c1	0	0	0	0	0	34
Cc1c(C#N)c(O)[nH]c(=O)c1N=Nc1ccc(Br)cc1C(=O)O	0	0	?	0	0	0
Cc1ccc(NC(=O)CN2CCOCC2)cc1	0	0	0	0	0	0
CCOC(=O)c1cc(Cl)c2c(ccc3ccccc32)n1	0	0	-	-	-	-
O=C(NC(C(=O)c1ccccc1)n1c(=O)cc[nH]c1=S)c1ccccc1 (centres undefined)	0	0	?	0	+	15.8
COC(=O)c1ccccc1S(=O)(=O)N1CCC(C(=O)OCC(=O)c2ccccc2OC)CC1	0	0	-	-	-	-
CC(C)CC(=O)NC(=S)Nc1ccc(N2CCCC2)c(Cl)c1	0	0	0	0	56.5	0
O=C(OCC(=O)N1CCc2ccccc21)[C@@H]1CCCN1S(=O)(=O)c1ccccc1F	0	0	-	-	-	-
CCc1ccccc1NC(=S)NN	-	-	15.8µM	0	0	0
CSc1ccc(/C=C/C(=O)c2ccc(NC(=O)Cc3ccccc3)cc2)cc1	0	0	0	0	0	0
N#Cc1nc(-c2ccco2)oc1N1CCc2ccccc2C1	0	0	0	0	90.5	25.3
Cc1nn(-c2ccccc2)c(C)c1C(=O)OC(C)C(=O)NC1CCCCC1 (centres undefined)	0	0	-	-	-	-
C/C(CC(=O)Nc1ccc(N(C)C)cc1)=N\NC(=O)Cc1csc(N)n1	0	0	?	0	48	19
COc1ccc(C(=O)Nc2cccc3ccccc23)cc1	0	0	0	0	0	21
COc1ccc(OCC(=O)NC(=S)N2CCCc3ccccc32)cc1	0	0	?	0	152.4	34.9
CCCCc1nc2c(c3c1C[C@H](C)OC3)CN(C(=O)NCc1ccco1)CC2	-	-	0[12.9 µM]	0[11.5 µM]	-	-
CCCCOc1ccc(CSc2nncn2N)cc1	0	0	0	0	65	31
Cc1cc(C)cc(NC(=O)N2CCC3(CC2)Oc2ccccc2C(=O)N3Cc2ccccc2F)c1	-	0	-	-	-	-
O=C(COC(=O)c1ccc([N+](=O)[O-])s1)NCc1ccccc1	0	0	0	0	0	0
CCOc1ccc(NC(=O)CC2C(=O)N(c3ccc(Cl)cc3)C(=O)N2Cc2cccs2)cc1 (centres undefined)	-	0	-	-	-	-
COc1ccc(NC(=O)CC(C)c2ccccc2)c([N+](=O)[O-])c1 (centres undefined)	0	0	0	0	0	19
CCc1ccc(NC(=O)[C@H](C)NC(=O)C2CCN(C(=O)[C@@H](NC(=O)OC(C)(C)C)C(C)C)CC2)cc1	0	0	0	0	0	14

Screening results deposited in PubChem by National Center for Advancing Translational Sciences (NCATS).
